# Data taken from the supplement of paper PMC10338343.
# ± gives the standard deviation. Over roughly 8,200 sequences, “pre-steady-state target cleavage rate” has its median near 0.024; the highest 2% begin near 1.3. Many of the other results were omitted from the sample, so the highest values are more common in it than they were.
# Tested on: MIWI (PIWIL1) piRISC loaded with L1MC piRNA (30 nt)
# Test: pre-steady-state target cleavage rate (min^-1); MIWI and MILI are mouse PIWI proteins and EfPiwi is from a freshwater sponge; tags in brackets are library labels; higher = faster piRNA-guided slicing of the target
# Conditions: guide: L1MC piRNA 5'p-UAACUAAAUACUAUGCAAGCUGUAGGUCCU
# How it was run: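 At 33 °C in HEPES–potassium acetate buffer, a transcribed, DNA-blocked target RNA library […] was exposed for 0–8 or 0–960 min to 1 nM active affinity-purified piRISC carrying a single synthetic guide, with or without 500 nM GTSF1 partner protein. Uncleaved targets were sequenced and normalised to depth and to weakly complementary targets. With three trials pooled and k3 capped at 0.0001 min^-1, a burst-and-steady-state fit produced the pre-steady-state cleavage rate.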
# [1] = auxiliary factor: 500 nM mouse GTSF1
# [2] = auxiliary factor: none (no GTSF1)
# 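Also: 1 nM active piRISC with 0.1 nM target library at 33 °C single turnover.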
Sequence,pre-steady-state target cleavage rate [1],pre-steady-state target cleavage rate [2]
UCCACCUACAGCUUGCUUAGUAUUUAGAAA,0.226 ± 0.037,
UGGACCUACAGCUUGCAUACAAUUUAGUAA,0.00447 ± 0.0027,
UCCUGAUACAGCUUGCAUAGUAUUUAGUUA,1.15 ± 0.046,0.0816 ± 0.017
UGGACCUACACGAUGCAUAGUAUUUAGAAA,0.122 ± 0.016,
UCCUCCUACAGCUUGCAUAGUAAUUAGUAA,0.347 ± 0.039,0.0074 ± 0.0022
UCGACCUUCAGCUUGCAUAGUAUUUAGAAA,0.659 ± 0.064,0.0103 ± 0.0029
UCCUCCUACAGCUUGCAUAGAAUUUACAAA,0.295 ± 0.045,
UCCUGGUACAGCUUGCCAUAGUAUUUAGUUA,0.0951 ± 0.024,
UGGACCUACUGCUUGCAUAGUAUUUAGUUA,1.46 ± 0.073,0.0611 ± 0.0097
UCCUGCAACAGGUUGCAUAGUAUUUAGUUA,1.11 ± 0.085,0.0208 ± 0.0052
UCCUGGAUCAGCUUGCAUAGUAUUUAGUA,0.838 ± 0.043,0.0119 ± 0.0038
UCCACCUACAGCUUGCAUAUUAUUUAGUUA,1.01 ± 0.075,0.0312 ± 0.007
UCCACGAUCAGCUUGCAUAGUAUUUAGUUA,1.55 ± 0.058,0.0711 ± 0.013
UCCUGGCACAGCUUGCAUAGUAUUUAGUUA,0.456 ± 0.081,0.0452 ± 0.011
UCCUGCUACUGCUUGCUUAGUAUUUAGUUA,0.49 ± 0.039,0.0208 ± 0.003
UGGACCUACAAGCUUGCAUAGUAUUUAGUUA,1.03 ± 0.058,0.0528 ± 0.0098
UGGAGCUACAGCUUCCAUAGUAUUUAGUUA,0.275 ± 0.047,0.00584 ± 0.0013
UGGACCUACAGCUUCCAUAGUAAUUAGUUA,0.0113 ± 0.0031,
UGGACGAUCAGCUUGCAUAGUAUUUAGAAA,0.499 ± 0.048,0.0141 ± 0.0042
UCCUGGUACACCUUGCAUAGUAUUUUGUUA,0.436 ± 0.1,0.00901 ± 0.0027
UGGACCUACAGCUUACAUAGUAUUUAGUUA,1.53 ± 0.079,0.0508 ± 0.0082

Sequence,pre-steady-state target cleavage rate [1],pre-steady-state target cleavage rate [2]
UCCUCCUACAGCUUGCUUAGUAUUUAGUUA,1.28 ± 0.06,0.0241 ± 0.0053
UGGACCUACAGCAAGCAUAGUAUUUACAAA,0.273 ± 0.051,
UCGACCUACAGCUUGGUUAGUAUUUUCAAA,0.0241 ± 0.0089,
UGCUGCUACAGCUUGCAUAGUAUUUAGUAA,0.875 ± 0.084,0.0204 ± 0.0041
UCCUGGAUGUGCUUGCAAAGUAUUUUGUUA,0.0495 ± 0.008,0.0109 ± 0.0032
AGCACCUACAGCUUGCUUAGUAUUUAGUUA,0.978 ± 0.079,0.0389 ± 0.0089
UCCACCUACAGCUUCGCAUAGUAUUUAGUUA,0.911 ± 0.056,0.0118 ± 0.0027
UGGACCUACAGCUUGGAUAGUAUUUAGAUA,0.427 ± 0.05,0.0235 ± 0.0046
ACGACCUUCAGCUUGCAUAGUAUUUAGUUA,1.45 ± 0.042,0.0921 ± 0.015
AGGACCUACAGCUACGAUAGUAUUUAGUAA,0.153 ± 0.045,
UCCUGGAUCAGCUUGCAUUGUUUUUAGUUA,0.0337 ± 0.0067,0.00759 ± 0.0022
UGGACCUACAGCUUGCUUAGUAUUAAGUUA,0.454 ± 0.041,0.012 ± 0.0028
UCCUCCAUGAGCUUGCAUAGUAUUUAGUAA,0.471 ± 0.029,0.0262 ± 0.0057
UCGAUCCUACAGCUUGCAUAGUAUUUAGUUA,1.49 ± 0.042,0.0686 ± 0.013
AGGACCUACAGCUUGCAUAGUAAAAACAAA,0.268 ± 0.068,
UGGACCUACAGCUUGCAUAGUAUGUAGUUA,0.332 ± 0.041,0.0171 ± 0.0041
UCGACCUUCAGCUUGGAUAGUAUUUAGUUA,1.49 ± 0.05,0.0525 ± 0.0074
UCCUGGAUGUGCUUGCAUUGUAUUUAGAUA,0.0181 ± 0.0038,0.0063 ± 0.0025
UCCACCUACAGCUUCCAUAGUAUUUACAAA,0.0165 ± 0.008,
UCCUGCUACAGCUUGCAUAGAAUUUACAAA,0.309 ± 0.065,
UGGACCUACAGCUUGCAUAGUAUUUAGCUUA,0.316 ± 0.023,0.0288 ± 0.0059

Sequence,pre-steady-state target cleavage rate [1],pre-steady-state target cleavage rate [2]
UCGACCUACAGCAUGCUUAGUAUUUAGUUA,0.915 ± 0.057,0.0113 ± 0.0023
UCCUGGUACAGCUUGCAUAGUAUUCUAGUUA,0.442 ± 0.092,0.00651 ± 0.0028
UCGACCUACAGCUUGCAUAGUAUUUAGUCA,0.947 ± 0.041,0.0656 ± 0.013
AGGACCAACAGCUUCCAUAGUAUUUAGUUA,0.0962 ± 0.019,0.00538 ± 0.0017
UCCACCAAGAGCUUGCAUAGUAUUUAGUUA,0.884 ± 0.095,0.0363 ± 0.0078
UCCACCUACACCUUGCAUAGUUUUUAGUUA,0.249 ± 0.032,0.0171 ± 0.0033
UCCUCCUACAGCUUGCAUAGUAUUUACUUA,0.383 ± 0.042,0.0348 ± 0.0074
AGGACCUACAGCUUGCAUAGUAUAUAGUAA,0.493 ± 0.058,0.0216 ± 0.0048
UGGACGUAGAGCUUGCAUAGUAUUUAGUUA,1.29 ± 0.083,0.043 ± 0.0093
AGGACCUCAGCUUGCAUAGUAUUUAGUUA,1.34 ± 0.077,0.0984 ± 0.019
UCCUCCAACAGCUUGCAUAGUAUUUAGUAA,0.675 ± 0.03,0.0256 ± 0.0063
AGGACCUACAGCUUGCAUAGUAUUUAAUUA,0.357 ± 0.033,0.0325 ± 0.0055
UCCUGGAACAGCUUGCAUAGUAUAAACAAA,0.18 ± 0.043,
AGGACCUACAGCUUGCAAAGUAUAUAGUUA,0.667 ± 0.049,0.0238 ± 0.0054
UGGACGUACUGCUUGCAUAGUAUUUAGUUA,1.01 ± 0.051,0.056 ± 0.0091
UCCAGCUACAGCUUGCAUAGUAAUUAGUUA,0.475 ± 0.038,0.0163 ± 0.0027
AGGACCUACAGCUUGCAUAGUUUUUAGAUA,0.259 ± 0.034,0.0189 ± 0.0055
UGGAACCUACAGCUUGCAUAGUAUUUAGUUA,1.41 ± 0.1,0.0747 ± 0.016
UCGACCUACAGCAUGCAUAGUAUUUAGAUA,0.538 ± 0.041,0.0119 ± 0.004
AGGACCUACAGCUUGCUUAGUAUUUAGUAA,0.862 ± 0.079,0.0262 ± 0.0068
AGACCUACAGCUUGCAUAGUAUUUAGUUA,1.46 ± 0.052,0.0902 ± 0.017
